Data reported in PubChem BioAssay AID2238 (Southern Research Specialized Biocontainment Screening …, 2010).
Active and inactive are the calls of the source. How the calls were made is not given here.

Assay: West Nile virus CPE inhibition, SAR follow-up, cell-based, synthesized analogs (AID 2238)
Details: West Nile virus CPE inhibition in cells; max CPE inhibition: measured here: maximum CPE inhibition observed, at 40 µM, stronger effect = higher value unless noted; series mostly up to 40 µM

Structure (SMILES)	max CPE inhibition	outcome
CC(=O)Nc1ccc2nc3n(c(=O)c2c1)CCC3	2.33%	inactive
Cc1cccc2c1-c1sc(C(=O)NCCCN3CCCC(C)C3)cc1CO2 (stereo unspecified)	12.1% [measured here: maximum CPE inhibition observed, at 10 µM, stronger effect = higher value]	inactive
O=C(CSc1nc2ccccc2c(=O)n1-c1ccc(F)cc1)Nc1cccc2ccccc12	2.57%	inactive
O=c1c2cc(I)ccc2nc2n1CCC2	0.68%	inactive
Nc1ccc2nc3n(c(=O)c2c1)CCC3	1.56%	inactive
O=C(Nc1nc(-c2ccc(Cl)cc2)cs1)c1ccc(Cl)cc1	0.79%	inactive
CCN(CC)CCCNC(=S)N1CCN(c2nc(-c3ccc(F)cc3)cs2)CC1	29.4% [measured here: maximum CPE inhibition observed, at 20 µM, stronger effect = higher value]	inactive
c1ccc2c(c1)CN1CCCC1=N2	2.6% [measured here: maximum CPE inhibition observed, at 80 µM, stronger effect = higher value]	inactive
Cc1ccc2nc3n(c(=O)c2c1)CCC3	2.12%	inactive
O=c1c2cccc(Cl)c2nc2n1CCC2	1.83%	inactive
O=C(CSc1nc2ccccc2c(=O)n1-c1ccc(F)cc1)Nc1ccc2c(c1)OCCO2	2.5%	inactive
O=c1c2cc(Br)ccc2nc2n1CC/C2=C/c1ccccc1	1.37%	inactive
CC1CC(C)CN(C(=O)CSc2nc3ccccc3c(=O)n2-c2ccc(F)cc2)C1 (stereo unspecified)	2.88%	inactive
